# Laboratory results reported in the supplement of paper PMC9948646.
# Test system: gramicidin D channels in DC22:1PC lipid vesicles (bilayer-modifying potency)
# Assay: initial Tl+ fluorescence quench rate relative to no-drug control (NormRate, gramicidin monomer-dimer shift) (ratio (fold of control)); higher = stronger bilayer-modifying effect (equilibrium shifted toward conducting dimers), active = 1.5 or more
# Conditions: 10 µM; lipid concentration 50 µM; temperature: 25 °C
# Description: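 Stopped-flow fluorescence quench assay: ANTS-loaded DC22:1PC large unilamellar vesicles doped with gramicidin D (1:2000), 50 µM lipid, equilibrated 10 min with 10 µM drug (0.1% DMSO), mixed with Tl+ quench buffer at 25°C. Initial quench rate (Tl+ influx) was fitted with a modified stretched exponential and normalised to the no-drug control rate (NormRate); duplicates from two independent LUV preparations (triplicates for 7 drugs).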
row,SMILES,initial Tl+ fluorescence quench rate
1,C[C@@]1(COc2ccc(N3CCC(Oc4ccc(OC(F)(F)F)cc4)CC3)cc2)Cn2cc([N+](=O)[O-])nc2O1,1.1 (inactive)
2,CS(=O)(=O)N1CCC(Cn2nc(Cc3cccc4ccccc34)c3c(N)ncnc32)CC1,1.47 (inactive)
3,Cc1nc2ccccn2c1C(=O)NCc1ccc(Cl)cc1,1.17 (inactive)
4,N#Cc1ccc(-c2ccc(OCC(N)=O)cc2)cc1,1.06 (inactive)
5,C[C@H]1C[C@@H]1C(=O)NC1CCN(CC2(c3ccccc3)CCCCC2)CC1,1.06 (inactive)
6,Cn1c(=O)c2c(S(C)(=O)=O)snc2n(C)c1=O,1.19 (inactive)
7,CNCC[C@H](Oc1ccc(C(F)(F)F)cc1)c1ccccc1,1.41 (inactive)
8,O=C(c1ccc(NCCO)cc1)[C@H]1C[C@H]1c1ccc(Cl)cc1,3.55 (active)
9,O=C1COCc2ccc(Br)cc2N1Cc1ccc(C(F)(F)F)cc1,1.55 (active)
10,CC1=Nc2ccc(Cl)cc2[C@](O)(c2ccc(C)cc2)N1CCN1CCCCC1,1.66 (active)
11,Nc1ncnc2c1c(Cc1cccc3ccccc13)nn2CC1CCNCC1,1.15 (inactive)
12,Cc1[nH]c2cc(F)cc(F)c2c(=O)c1-c1ccc(Oc2ccc(OC(F)(F)F)cc2)cc1,1.11 (inactive)
13,Nc1ncnc2c1ncn2[C@@H]1O[C@H](COS(=O)(=O)NC(=O)c2ccccc2O)[C@@H](O)[C@H]1O,1.02 (inactive)
14,COc1cc(CN2CCC3(C=Cc4ccccc43)CC2)cc2c1OCO2,2.43 (active)
15,CCN(CC)S(=O)(=O)c1ccc(C(=O)Nc2cc(C)nn2-c2nc(C)c(C)c(=O)[nH]2)cc1,1.57 (active)
16,CC(=O)N(CCN(C(=O)c1ccc(F)cc1)c1ccccc1)c1ccccc1,1.14 (inactive)
17,CCc1nc2ccc(Cl)cn2c1C(=O)NCc1ccc(N2CCC(c3ccc(OC(F)(F)F)cc3)CC2)cc1,1.09 (inactive)
18,Cc1cc(C)n2nc(C(=O)Nc3cc(C(F)(F)F)ccc3N3CCOCC3)nc2n1,1.17 (inactive)
19,Cc1ccc(S(=O)(=O)N2CCN(C(=O)c3cc(-c4ccccc4)[nH]n3)CC2)cc1,1.38 (inactive)

row,SMILES,initial Tl+ fluorescence quench rate
1,CC1=NN(c2nc3ccccc3s2)C(=O)[C@@H]1Cc1cccc2ccccc12,2.18 (active)
2,C[C@]1(O)C[C@@H](c2nc(-c3ccc4ccc(-c5ccccc5)nc4c3)c3c(N)nccn32)C1,1.59 (active)
3,N[C@H](CC(=O)c1ccc(Cl)cc1Cl)C(Cl)(Cl)Cl,1.12 (inactive)
4,COc1ccc(-c2onc(C(F)(F)F)c2-c2ccc(Cl)cc2)c(O)c1,1.38 (inactive)
5,Cc1ccc2cc([C@@H]3NC(=O)c4ccccc4N3)c(Cl)nc2c1,1.08 (inactive)
6,COc1nc2ccc(Br)cc2cc1[C@@H](c1ccccc1)[C@@](O)(CCN(C)C)c1cccc2ccccc12,6.48 (active)
7,O=C(NCCN1CCCC1)c1cc(NCCCCN2CCC(F)(F)CC2)nc2ccc(Cl)cc12,1.92 (active)
8,CC(C)c1ncc(-c2ccncc2)c([C@H]2CC[C@H](CNC(=O)c3cccnc3)CC2)n1,1.02 (inactive)
9,CNc1cc(C)nc([C@@H]2CN(C(=O)c3n[nH]c4ccccc34)CCO2)c1,1.11 (inactive)
10,FC(F)(F)c1nnc2ccc(Cl)nn12,1.02 (inactive)
11,CCOC(=O)c1cc(-c2csc(Nc3c(C)cc(C)cc3C)n2)on1,1.15 (inactive)
12,O=C(NCc1cc(Cl)cc(Cl)c1)c1c(C(F)(F)F)nc2ccccn12,1.21 (inactive)
13,CCCCS(=O)(=O)Nc1ccc2cnn(C)c2c1,1.36 (inactive)
14,NCCN(C(=O)c1ccc(Cl)cc1Cl)c1ccc(OCc2ccc(Cl)cc2)cc1,5.93 (active)
15,COc1cccc(-c2nc3c(N4CCCC4)cccc3n2C[C@H]2CCCN2)n1,1.21 (inactive)
16,NCC(=O)N1CCn2c(nc(-c3ccccc3)c2Nc2ccc3c(c2)OCO3)C1,1.36 (inactive)
17,CCCn1c(NC(=O)c2ccc3ccccc3n2)nc2ccccc21,1.4 (inactive)
18,Nc1ncc(Br)cc1-c1nc2cc(Cl)cnc2[nH]1,1.06 (inactive)
19,CN1CCC(c2cc(-c3ccncc3)c(-c3ccc(F)cc3)[nH]2)CC1,1.03 (inactive)
